POLI inh: inhibitors of human DNA polymerase iota | Potency, µM (titrated, usually from 115 µM), for inactives: at the top dose activity, negative = inhibition, actives largely listed as inhibitors | Q9UNA4 | 1% of 390,000 active | Pol iota fluorescent replication assay, 10 min
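Fluorescent replication assay read twice, at 0 min and 10 min after adding 50 nM (final) substrate. Enzyme (10 nM) and compounds were first incubated 15 min at room temperature; enzyme-free buffer wells were negative controls.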
FEN1 inhibitor: human FEN1 inhibition | P39748 | Recombinant FEN1 flap cleavage, fluorescence, 15 min | Potency, µM (titrated, usually from 114 µM), for the others: at the top dose activity change, negative = inhibition, hits mostly inhibitors | 0.35% of 390,000 active | AID 588795; further: on the % scale 0 is the no-effect control and ±100 the full control effect; nearly all actives have a fitted effect of over 65% in size
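FEN1 at 10 nM preincubated with compounds 15 min at room temperature, then flap DNA substrate added at 50 nM final. Signal read at 0 and 15 min; concentration-response fitted with four-parameter Hill equation.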
POLH inh: inhibitors of human DNA polymerase eta | Q9Y253 | recombinant Pol eta, fluorescent DNA replication assay | AID 588591 | 1.2% of 390,000 active | Potency, µM (series often up to 114 µM), for the others: at the highest dose activity change, negative = inhibition, usual class: inhibitors; further: on the % scale 0 is the no-effect control and ±100 the full control effect
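Pol eta at 10 nM preincubated with compounds 15 min at room temperature; reaction started with fluorescent substrate (50 nM final) and read kinetically at 0 and 10 min.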
POLK inh: blocks human DNA polymerase kappa activity | 0.53% of 400,000 active | purified Pol kappa, fluorescent DNA synthesis assay, 10 min | Q9UBT6 | Potency, µM (highest dose often 107 µM), without a hit: at the highest dose activity, negative = inhibition, usual class: inhibitors; further: on the % scale 0 is the no-effect control and ±100 the full control effect
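Pol kappa 10 nM + cpd, 15 min RT; start w/ substrate 50 nM final; fluorescence kinetic read, 0 and 10 min. Neg ctrl: buffer, no enzyme.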
Pol beta inh: inhibitors of human DNA polymerase beta. Potency, µM (highest dose often 114 µM), inactives show at the highest dose activity change, negative = inhibition, hits mostly inhibitors. P06746. AID 485314. 1.3% of 340,000 active. Pol beta primer extension/strand displacement, fluorescence kinetic; further: on the % scale 0 is the no-effect control and ±100 the full control effect
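Reaction started by 50 nM substrate onto compound-treated Pol beta (10 nM, 15 min preincubation, room temperature); plates read at 0 min and 10 min. Normalized concentration-effect data fitted by four-parameter Hill equation.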
WRN helicase inh: inhibitors of human WRN helicase; Q14191; WRN helicase unwinding, fluorescent forked duplex, kinetic; Potency, µM (series often up to 114 µM), for the others: at the top dose activity change, negative = inhibition, usual class: inhibitors; 0.46% of 360,000 active; AID 651768; further: on the % scale 0 is the no-effect control and ±100 the full control effect; nearly all actives have a fitted effect of over 55% in size
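Primary qHTS, 1536-well format. 20 nM WRN + compound, 15 min RT; start with 100 nM forked fluorophore/quencher duplex, 2 mM ATP (final); kinetic read ex 525/em 598 nm.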
The depositor's hits bear a star; u = inconclusive; x = no result given; ! = not active in a repeat; [ ] = remark or other dose. In the library only some 2.4% were active in any assay of this set; here they are far more common. The call rests on the fitted dose curve; in most records, active means well fitted curve in the direction sought with a large enough effect; inconclusive means small, poorly fitted or top-dose-only effect, or another doubt; inactive means no such curve, though single readings can be large; an effect the other way counts as inactive or inconclusive. Potency means the concentration at half of the fitted maximal effect.

SMILES	POLI inh	FEN1 inhibitor	POLH inh	POLK inh	Pol beta inh	WRN helicase inh
COc1cc2c(cc1O)[C@@H]1Cc3ccc(OC)c(O)c3CN1CC2	10µM*	u	u	-5%	x	16%
C#CCOCCOCCOCCNc1nc(N2CCN(C(=O)CCCCCCCCCCNC(=O)[C@H]([C@@H](C)CC)n3cc(CCCCN=C(N)N)nn3)CC2)nc(N2CCN(C(=O)CCCCCCCCCCNC(=O)[C@H](CO)n3cc(CCCCCN)nn3)CC2)n1	u	25µM*	79µM*	12%	x	22µM*
CCOC(=O)N1C(C)CN(/[N+]([O-])=N/Oc2ccc([N+](=O)[O-])cc2[N+](=O)[O-])CC1C (stereo not given)	u	-2%	x	4%	x	x
Cc1ccc(-n2c(O)c(C=NCc3ccco3)c(=O)[nH]c2=S)cc1C	20µM*	-10%	u	40µM*	u	u
ClC1=C(Cl)C(Cl)=C(Cl)C1=C/C=C/c1ccccc1	45µM*	7%	u	u	u	-6%[57.1 µM]
O=C1NC(=O)N(c2ccccc2)C(=O)/C1=C\c1ccc([N+](=O)[O-])o1	x	x	x	x	7.9µM*	x
CC(C)C1C(=O)O[C@@H]2CCN3CC=C(COC(=O)[C@](C)(O)[C@]1(C)O)[C@H]23 (stereo not given in full)	x	x	x	18%[60.1 µM]	x	x
Cc1ccc(Cl)cc1Nc1nn2c(=O)c3ccc(C(=O)NCc4cccs4)cc3nc2s1	u	-19%	u	-6%[60.1 µM]	8.9µM*	x
COc1ccc(OC)c(C(O)C(C)N)c1 (stereo not given)	21%	2%	-14%	-8%[60.1 µM]	11%	6%
CCC(C)c1ccc(N2C(=O)NC(=O)/C(=C/c3cccn3CCOc3ccc(C)cc3)C2=O)cc1 (stereo not given)	35µM*	0%	7%	-74%	11%	-2%[11.6 µM]
CCn1c(=S)sc2c(=O)[nH]c(SCC(=O)Nc3cc(OC)ccc3OC)nc21	u	-9%	50µM*	-17%	0%	-4%[11.6 µM]
Oc1cc(O)c2c(c1)OC(c1cc(O)c(O)c(O)c1)C(O)C2 (stereo not given)	x	x	x	4µM*	x	x
CCNN	x	x	x	19%[60.1 µM]	x	x
COC(=O)C(O)C(O)(CCC(C)C)C(=O)OC1C(OC)=CC23CCCN2CCc2cc4c(cc2C13)OCO4 (stereo not given)	x	x	x	-4%[60.1 µM]	x	x
CN[C@H](CC(C)C)C(=O)N[C@H]1C(=O)N[C@@H](CC(N)=O)C(=O)N[C@@H]2C(=O)N[C@H]3C(=O)N[C@H](C(=O)N[C@H](C(=O)O)c4cc(O)cc(O)c4-c4cc3ccc4O)[C@H](O)c3ccc(c(Cl)c3)Oc3cc2cc(c3O[C@@H]2O[C@H](CO)[C@@H](O)[C@H](O)[C@@H]2O[C@H]2C[C@](C)(N)[C@H](O)[C@H](C)O2)Oc2ccc(cc2Cl)[C@H]1O	x	u	x	0%[60.1 µM]	x	x
CCCCCCCC/C=C\CCCCCCCC(=O)OC[C@@H](COP(O)(O)=S)OC	x	x	x	17µM*	x	x
O=C1NC(=O)C(=C/C=C/c2coc3ccc(Br)cc3c2=O)C(=O)N1	x	x	x	x	1.6µM*	x
COc1cc(/C=C2/C(=O)NC(=O)N(c3ccc(C)cc3)C2=O)cc(OC)c1OC	69%	0%	-14%	-14%	-23%	u
CN(C)C(=O)Nc1ccc(-n2nc(C(C)(C)C)oc2=O)c(Cl)c1	x	x	x	15%[60.1 µM]	x	x
O=C1OC(c2cc(I)c(O)c(I)c2)(c2cc(I)c(O)c(I)c2)c2ccccc21	x	x	x	3.5µM*	x	x
COc1ccc(-n2c(O)c(/C=C3\C=Nc4ccc(Br)cc43)c(=O)[nH]c2=O)cc1	7.9µM*	-34%	-16%	-5%	-13%	-6%[57.1 µM]
CCCCCC[C@H]1C(=O)O[C@H](C)[C@H](NC(=O)c2cccc(NC=O)c2O)C(=O)O[C@@H](C)[C@H]1OC(=O)CC(C)C	x	x	x	-2%[12 µM]	x	x
CN1CCc2cc(O)cc3c2[C@H]1Cc1ccc(O)c(O)c1-3	-20%	79µM*!	5%	-6%[60.1 µM]	x	-35%
CCCCCCCCCCCC[N+](C)(C)CCOc1ccccc1	x	x	x	-18%[60.1 µM]	x	x
CN(C)C1C(=O)C(C(N)=O)=C(O)[C@@]2(O)C(=O)C3=C(O)c4c(O)cccc4[C@@](C)(O)C3[C@H](O)C12 (stereo not given in full)	x	x	x	10µM*	x	x
SMILES	POLI inh	FEN1 inhibitor	POLH inh	POLK inh	Pol beta inh	WRN helicase inh
Cc1ccc(/C=C2/C(=O)NC(=O)N(C)C2=O)cc1	59%	1%	-5%	-3%	24%	u
O=C1CS[C@@H](c2ccccc2Cl)c2cc(Cl)ccc2N1	x	x	x	-8%[19.4 µM]	x	x
CCCCCC[C@H]1C(=O)O[C@H](C)[C@H](NC(=O)c2cccc(NC=O)c2O)C(=O)O[C@@H](C)[C@@H]1OC(=O)CC(C)C	x	x	x	-13%[19.4 µM]	x	x
O=C1C[C@@H](c2ccc(O)cc2)Oc2cc(O)cc(O)c21	11%	6%	-14%	-2%	-19%	3%
CCOc1ccc(N2C(=O)NC(=O)/C(=C\c3ccccc3[N+](=O)[O-])C2=O)cc1	u	-24%	2%	-14%	-11%	-6%
O=C1NC(=O)C(=Cc2cc3c(cc2[N+](=O)[O-])OCO3)C(=O)N1	u	15%	-8%	-5%	-26%	71µM*
COc1cc(CC(=O)OCC2=C[C@H]3[C@@H]4C(C)(C)[C@]4(OC(C)=O)[C@H](OC(=O)Cc4ccccc4)[C@@H](C)[C@]3(O)[C@@H]3C=C(C)C(=O)[C@@]3(O)C2)ccc1O	x	x	x	-20%[60.1 µM]	x	x
Cc1cc(C)cc(Oc2nc3ccccn3c(=O)c2/C=C(\C#N)c2nc3ccccc3s2)c1	24%	-15%	u	-4%	u	x
N#Cc1ncc(Br)cn1	31%	18%	x	7%	x	x
CC(C)CC(=O)Nc1ccc(C(=O)Cn2c(=O)oc3ccccc32)cc1	u	-10%	0%	-7%	20µM*	4%
O=C(N/N=C/C1C(=O)NC(=S)N(c2ccccc2)C1=O)c1cc(Br)c(O)c(Br)c1 (stereo not given)	u	-9%	u	u	u	79µM*
COP(=O)(OC)/C(C=O)=N/Nc1ccc([N+](=O)[O-])cc1	36%	-4%	-1%	0%	22µM*	-5%
C[C@@H]1OC(=O)[C@H]2C[C@H]3CCCC[C@@H]3[C@@H](/C=C/[C@H]3CCC[C@H](C)N3C)[C@@H]12	x	x	x	5%[19.4 µM]	x	x
CN1C(=O)CCS(=O)(=O)[C@@H]1c1ccc(Cl)cc1	x	x	x	-7%[12 µM]	x	x
CC(C)c1cc2c(c(O)c1O)[C@@]1(C(=O)O)CCCC(C)(C)[C@@H]1CC2	x	x	x	-10%[60.1 µM]	x	x
Cc1c2ccncc2c(C)c2c1[nH]c1ccccc12	14µM*!	12µM*	u	u	4µM*	-13%
NCCCC[C@@H](N)C(=O)O	x	x	x	19%[60.1 µM]	x	x
CN1C(=O)C(Cc2ccc(OCc3ccccc3)cc2)C(=O)N(C)C1=O	44%	11%	-6%	7%	-1%	9%
O=[N+]([O-])c1cccc(C2N3CCCN23)c1 (stereo not given)	17%	5%	-17%	-1%	91%	3%

Bioassay records as filed in PubChem BioAssay.
